“And” between values parts separate entries of the source, which are not always exact repeats. Equal values may be shown once. The campaign covered roughly 5,500 compounds. About 2,000 (36%) were called active. Roughly 18% stayed inconclusive and do not appear here. The list shows a part of the results. A number with no mark means an inactive call. No stated cut-off is given here; in the data, active means normalized growth mostly below about 0.91 (no sharp cut-off); inconclusive means no clear call, values can overlap the other calls; inactive means mostly above about 0.92.
Assay: chemical genetic growth profiling, strain panel (AID 1159580);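 further: tested at 20 µM; growth read once vehicle control cultures reached saturation at 30 °C; 1 = growth at the plate median or of vehicle wells; lower values mean less growth of the strain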
Conditions: S. cerevisiae deletion strains, growth OD

## C=C(C)[C@H]1Cc2c(ccc3c2O[C@@H]2COc4cc(OC)c(OC)cc4[C@@H]2C3=O)O1
Locus YAL013W, strain DEP1, hits give low values
  normalized growth: 1.01
Locus YAL021C, strain ccr4, hits give low values
  normalized growth: 0.993
Locus YAL026C, strain drs2, hits give low values
  normalized growth: 0.962
Locus YAL030W, strain snc1, hits give low values
  normalized growth: 0.982
Locus YBL061C, strain skt5, hits give low values
  normalized growth: 0.994
Locus YBR009C, strain hhf1, hits give low values
  normalized growth: 0.892 (active)
Locus YBR021W, strain FUR4, hits give low values
  normalized growth: 0.975
Locus YBR023C, strain chs3, hits give low values
  normalized growth: 0.962
Locus YBR171W, strain sec66, hits give low values
  normalized growth: 0.979
Locus YBR229C, strain ROT2, hits give low values
  normalized growth: 1.01
Locus YBR231C, strain swc5, hits give low values
  normalized growth: 1
Locus YBR279W, strain paf1, hits give low values
  normalized growth: 1.06
Locus YCL011C, strain gbp2, hits give low values
  normalized growth: 0.936
Locus YCL016C, strain dcc1, hits give low values
  normalized growth: 0.926
Locus YCL029C, strain bik1, hits give low values
  normalized growth: 1.03
Locus YCL061C, strain MRC1, hits give low values
  normalized growth: 1
Locus YCL069W, strain vba3, hits give low values
  normalized growth: 0.997
Locus YCR088W, strain abp1, hits give low values
  normalized growth: 1.03
Locus YDL005C, strain med2, hits give low values
  normalized growth: 0.99
Locus YDL035C, strain GPR1, hits give low values
  normalized growth: 0.956
Locus YDL040C, strain nat1, hits give low values
  normalized growth: 0.986
Locus YDL074C, strain BRE1, hits give low values
  normalized growth: 0.926
Locus YDL101C, strain DUN1, hits give low values
  normalized growth: 0.992
Locus YDL185W, strain tfp1, hits give low values
  normalized growth: 1.02
Locus YDL192W, strain arf1, hits give low values
  normalized growth: 1.02
Locus YDR001C, strain nth1, hits give low values
  normalized growth: 1.01
Locus YDR069C, strain doa4, hits give low values
  normalized growth: 0.991
Locus YDR101C, strain arx1, hits give low values
  normalized growth: 1
Locus YDR137W, strain rgp1, hits give low values
  normalized growth: 0.853
Locus YDR159W, strain sac3, hits give low values
  normalized growth: 0.984
Locus YDR162C, strain NBP2, hits give low values
  normalized growth: 0.966
Locus YDR195W, strain ref2
  normalized growth: 1.13
Locus YDR297W, strain sur2, hits give low values
  normalized growth: 0.966
Locus YDR318W, strain mcm21, hits give low values
  normalized growth: 1
Locus YDR334W, strain swr1, hits give low values
  normalized growth: 1.04
Locus YDR335W, strain msn5, hits give low values
  normalized growth: 1
Locus YDR388W, hits give low values
  normalized growth: 1.01
Locus YDR392W, strain spt3, hits give low values
  normalized growth: 0.762
Locus YDR502C, strain sam2, hits give low values
  normalized growth: 1
Locus YEL003W, strain gim4, hits give low values
  normalized growth: 0.981
Locus YEL037C, strain rad23, hits give low values
  normalized growth: 1.02
Locus YEL061C, strain CIN8 (second series), hits give low values
  normalized growth: 1.03
Locus YEL061C, strain CIN8, hits give low values
  normalized growth: 1
Locus YER015W, strain faa2, hits give low values
  normalized growth: 0.982
Locus YER016W, strain bim1, hits give low values
  normalized growth: 0.986
Locus YER110C, hits give low values
  normalized growth: 1.11 [resistant] (active)
Locus YER111C, strain swi4, hits give low values
  normalized growth: 1.02
Locus YER155C, strain BEM2 (second series), hits give low values
  normalized growth: 1.07
Locus YER155C, strain BEM2, hits give low values
  normalized growth: 1
Locus YER167W, strain BCK2, hits give low values
  normalized growth: 0.966
Locus YFR010W, strain ubp6, hits give low values
  normalized growth: 1.01
Locus YGL078C, strain dbp3, hits give low values
  normalized growth: 1.01
Locus YGL086W, strain mad1, hits give low values
  normalized growth: 0.993
Locus YGL167C, strain pmr1, hits give low values
  normalized growth: 0.97
Locus YGL173C, strain kem1, hits give low values
  normalized growth: 0.98
Locus YGL227W, strain vid30, hits give low values
  normalized growth: 1.01
Locus YGL240W, strain doc1, hits give low values
  normalized growth: 0.999
Locus YGL248W, strain PDE1, hits give low values
  normalized growth: 0.993
Locus YGL253W, strain hxk2, hits give low values
  normalized growth: 0.964
Locus YGR135W, strain pre9, hits give low values
  normalized growth: 0.996
Locus YGR229C, strain SMI1, hits give low values
  normalized growth: 0.924
Locus YGR252W, strain gcn5, hits give low values
  normalized growth: 0.914
Locus YHR013C, strain ard1, hits give low values
  normalized growth: 1
Locus YHR027C, strain rpn1, hits give low values
  normalized growth: 0.975
Locus YHR030C, strain SLT2, hits give low values
  normalized growth: 1.01 and 0.915
Locus YHR079C, strain IRE1 (second series), hits give low values
  normalized growth: 1.02
Locus YHR079C, strain IRE1, hits give low values
  normalized growth: 0.95
Locus YHR094C, strain hxt1, hits give low values
  normalized growth: 1.02
Locus YHR129C, strain ARP1, hits give low values
  normalized growth: 1.01
Locus YHR142W, strain chs7, hits give low values
  normalized growth: 0.972
Locus YHR200W, strain rpn10, hits give low values
  normalized growth: 0.996
Locus YIL066C, strain RNR3, hits give low values
  normalized growth: 0.968
Locus YIL073C, strain SPO22, hits give low values
  normalized growth: 1.04
Locus YIL125W, strain kgd1, hits give low values
  normalized growth: 1.01
Locus YIR030C, strain dcg1, hits give low values
  normalized growth: 1.02
Locus YJL092W, strain hpr5, hits give low values
  normalized growth: 1.01
Locus YJL095W, strain BCK1 (second series), hits give low values
  normalized growth: 0.967
Locus YJL095W, strain BCK1, hits give low values
  normalized growth: 0.958 and 0.936
Locus YJL115W, strain asf1, hits give low values
  normalized growth: 1.02
Locus YJL129C, strain trk1, hits give low values
  normalized growth: 0.901
Locus YJL134W, strain LCB3, hits give low values
  normalized growth: 1.01
Locus YJL154C, strain vps35, hits give low values
  normalized growth: 1
Locus YJL164C, strain tpk1, hits give low values
  normalized growth: 0.917 (active)
Locus YJL166W, strain qcr8, hits give low values
  normalized growth: 0.932
Locus YJL168C, strain set2, hits give low values
  normalized growth: 1.04
Locus YJL187C, strain SWE1 (second series), hits give low values
  normalized growth: 0.982
Locus YJL187C, strain SWE1, hits give low values
  normalized growth: 0.993
Locus YJR043C, strain POL32, hits give low values
  normalized growth: 0.973
Locus YJR066W, strain TOR1, hits give low values
  normalized growth: 0.851
Locus YJR075W, strain HOC1, hits give low values
  normalized growth: 0.983
Locus YKL009W, strain mrt4, hits give low values
  normalized growth: 1.03
Locus YKL068W, hits give low values
  normalized growth: 1
Locus YKL085W, strain MDH1 (second series), hits give low values
  normalized growth: 1
Locus YKL085W, strain MDH1, hits give low values
  normalized growth: 1
Locus YKL160W, strain elf1, hits give low values
  normalized growth: 0.95
Locus YKL190W, strain CNB1, hits give low values
  normalized growth: 1
Locus YKR001C, strain vps1, hits give low values
  normalized growth: 0.947
Locus YKR026C, strain gcn3, hits give low values
  normalized growth: 1
Locus YKR091W, strain srl3, hits give low values
  normalized growth: 0.991
Locus YLL001W, strain dnm1, hits give low values
  normalized growth: 0.983
Locus YLL026W, hits give low values
  normalized growth: 0.976
Locus YLL041C, strain sdh2, hits give low values
  normalized growth: 0.99
Locus YLR027C, strain aat2, hits give low values
  normalized growth: 0.978
Locus YLR039C, strain RIC1, hits give low values
  normalized growth: 0.936
Locus YLR058C, strain SHM2, hits give low values
  normalized growth: 1.01
Locus YLR102C, strain apc9, hits give low values
  normalized growth: 1.02
Locus YLR113W, strain HOG1, hits give low values
  normalized growth: 0.968
Locus YLR221C, strain rsa3, hits give low values
  normalized growth: 0.921
Locus YLR258W, strain gsy2, hits give low values
  normalized growth: 0.958
Locus YLR262C, strain YPT6 (second series), hits give low values
  normalized growth: 0.83 (active)
Locus YLR262C, strain YPT6, hits give low values
  normalized growth: 0.99
Locus YLR268W, strain sec22, hits give low values
  normalized growth: 0.978
Locus YLR320W, strain mms22, hits give low values
  normalized growth: 0.891
Locus YLR330W, strain CHS5, hits give low values
  normalized growth: 1.02
Locus YLR342W, strain FKS1 (second series), hits give low values
  normalized growth: 1.02
Locus YLR342W, strain FKS1, hits give low values
  normalized growth: 1.01
Locus YLR357W, strain rsc2, hits give low values
  normalized growth: 1.09
Locus YLR370C, strain arc18, hits give low values
  normalized growth: 0.975
Locus YLR371W, strain rom2, hits give low values
  normalized growth: 1.02
Locus YLR384C, strain iki3, hits give low values
  normalized growth: 1.03
Locus YLR418C, strain cdc73, hits give low values
  normalized growth: 0.917
Locus YML016C, strain PPZ1, hits give low values
  normalized growth: 1.01
Locus YML032C, strain rad52, hits give low values
  normalized growth: 1.01
Locus YML120C, strain ndi1, hits give low values
  normalized growth: 0.95
Locus YML124C, strain tub3, hits give low values
  normalized growth: 1.01
Locus YMR058W, strain fet3, hits give low values
  normalized growth: 0.994
Locus YMR078C, strain ctf18, hits give low values
  normalized growth: 1.01
Locus YMR125W, strain sto1, hits give low values
  normalized growth: 1.05
Locus YMR129W, hits give low values
  normalized growth: 1
Locus YMR205C, strain PFK2, hits give low values
  normalized growth: 0.929
Locus YMR223W, strain ubp8, hits give low values
  normalized growth: 1
Locus YMR231W, strain pep5, hits give low values
  normalized growth: 0.983
Locus YMR307W, strain GAS1, hits give low values
  normalized growth: 1
Locus YNL067W, strain RPL9B, hits give low values
  normalized growth: 0.987
Locus YNL071W, strain lat1, hits give low values
  normalized growth: 0.894 (active)
Locus YNL128W, strain TEP1, hits give low values
  normalized growth: 0.995
Locus YNL183C, strain NPR1, hits give low values
  normalized growth: 0.886
Locus YNL209W, strain ssb2, hits give low values
  normalized growth: 0.979
Locus YNL233W, strain BNI4, hits give low values
  normalized growth: 0.976
Locus YNL248C, strain rpa49, hits give low values
  normalized growth: 1.06
Locus YNL250W, strain rad50, hits give low values
  normalized growth: 1.02
Locus YNL271C, strain bni1, hits give low values
  normalized growth: 1.02
Locus YNL298W, strain CLA4, hits give low values
  normalized growth: 1.01
Locus YNL307C, strain MCK1, hits give low values
  normalized growth: 0.962
Locus YNL322C, strain KRE1 (second series), hits give low values
  normalized growth: 0.991
Locus YNL322C, strain KRE1, hits give low values
  normalized growth: 1
Locus YNR049C, strain mso1, hits give low values
  normalized growth: 1.01
Locus YNR052C, strain pop2, hits give low values
  normalized growth: 1.01
Locus YOL006C, strain TOP1, hits give low values
  normalized growth: 0.944
Locus YOL012C, strain htz1
  normalized growth: 0.818
Locus YOL147C, strain pex11, hits give low values
  normalized growth: 1.03
Locus YOR001W, strain rrp6, hits give low values
  normalized growth: 0.967
Locus YOR061W, strain CKA2, hits give low values
  normalized growth: 1
Locus YOR069W, strain VPS5, hits give low values
  normalized growth: 1
Locus YOR070C, strain gyp1, hits give low values
  normalized growth: 0.961
Locus YOR080W, strain dia2, hits give low values
  normalized growth: 0.994
Locus YOR083W, strain WHI5, hits give low values
  normalized growth: 0.969
Locus YOR106W, strain vam3, hits give low values
  normalized growth: 0.974
Locus YOR136W, strain idh2, hits give low values
  normalized growth: 1.01
Locus YOR144C, strain elg1, hits give low values
  normalized growth: 1
Locus YOR184W, strain ser1, hits give low values
  normalized growth: 0.952
Locus YOR231W, strain MKK1, hits give low values
  normalized growth: 0.94
Locus YOR265W, strain rbl2, hits give low values
  normalized growth: 0.973
Locus YOR270C, strain vph1, hits give low values
  normalized growth: 0.853
Locus YOR290C, strain snf2, hits give low values
  normalized growth: 0.985
Locus YOR316C, strain cot1, hits give low values
  normalized growth: 1.01
Locus YPL051W, strain arl3, hits give low values
  normalized growth: 0.963
Locus YPL055C, strain LGE1, hits give low values
  normalized growth: 0.942
Locus YPL078C, strain atp4, hits give low values
  normalized growth: 1.03
Locus YPL106C, strain sse1, hits give low values
  normalized growth: 0.977
Locus YPL240C, strain hsp82, hits give low values
  normalized growth: 0.975
Locus YPL241C, strain CIN2, hits give low values
  normalized growth: 1.01
Locus YPL256C, strain CLN2, hits give low values
  normalized growth: 0.942
Locus YPR119W, strain clb2, hits give low values
  normalized growth: 1.01
Locus YPR141C, strain kar3, hits give low values
  normalized growth: 1.04
Locus YPR163C, strain tif3, hits give low values
  normalized growth: 0.933
Locus YPR167C, strain met16, hits give low values
  normalized growth: 1
Strain wtn01, hits give low values
  normalized growth: 1.03
